ChEMBL document CHEMBL3988442, “University of Dundee, Small-Polar-MMV Screening Library” (2021)
Among all 48,000 compounds or so, about 13,000 (27%) showed an effect of 50% or more. The list shows a part of the results.

System: Wolbachia pipientis
Test: Anti-Wolbachia Cell-Based Screen
Type: functional
Parameters: scale not given: in the data most compounds retested in dose-response had high values
Conditions: 5 µM

Row | SMILES | Percent Effect
1 | Cc1cc(CCC(=O)N2CCOCC2)ccc1Br | 7.033%
2 | Cc1ccc(C2CCCN2Cc2nc(-c3ccco3)no2)cc1 (configuration not stated) | 6.26%
3 | CN(C)CCn1c2c(ccc1=O)CC(NC(=O)c1ccsc1)CC2.O=C(O)C(F)(F)F (configuration not stated) | 112.1%
4 | O=C(NCCOc1ccc(F)c(F)c1)NCc1ccncc1 | -13.71%
5 | NC(=O)NC(CC(=O)N1CCc2sccc2C1)c1cccc(Br)c1 (configuration not stated) | 93.59%
6 | CO[C@@H]1CO[C@@]2(CCCN(C(=O)N3CCCC3)C2)C1 | 89.36%
7 | CC(C)CNC(=O)c1cc2c(s1)CCN2S(C)(=O)=O | 101.5%
8 | COc1ccc(F)cc1C[S+]([O-])CC(=O)NCC(C)C (configuration not stated) | -12.33%
9 | O=C(c1nc(=O)[nH]c2ccccc12)N1CCCC(CC2CC2)(C(=O)O)C1 (configuration not stated) | -2.768%
10 | CCCc1nnc(NC2CCN(C3CCCC3)CC2)o1 | -6.832%
11 | O=C(c1cn(-c2cc(N3CCSCC3)ncn2)cn1)N1CCSCC1 | 23.31%
12 | COc1cccc(-c2n[nH]cc2C(=O)NC(C)c2nc(C(C)C)no2)c1 (configuration not stated) | -2.83%
13 | CN(C)c1ccc(CNC(=O)Nc2ccc(S(=O)(=O)C(F)F)cc2)cc1 | -8.512%
14 | CC(C)c1nnc2n1CCN(C(=O)CN1Cc3ccccc3C1=O)C2 | -9.252%
15 | CN(C)CC1CN(c2ncnc3[nH]ccc23)CCO1 (configuration not stated) | 4.502%
16 | NC(=O)N1CCCC(C(=O)NCc2ccccc2OC(F)(F)F)C1 (configuration not stated) | 21.92%
17 | Cn1ccnc1SCCNc1ccnc(C(F)(F)F)n1 | 2.447%
18 | CC(=O)N1CCCN(C(C)C(=O)Nc2ccnn2C(C)C)CC1 (configuration not stated) | 14.5%
19 | O=C(c1cc(COc2ccc3c(c2)OCO3)[nH]n1)N1CCCC1 | -5.101%
20 | CCc1ccc(S(=O)(=O)Nc2cc(C(=O)O)c(F)cc2F)s1 | -4.689%
21 | Cc1occc1C(=O)NCC1OCCc2cn(C)nc21.O=C(O)C(F)(F)F (configuration not stated) | 115.2%
22 | Cc1cn(Cc2ccccc2)nc1N | 112.8%
23 | O=C(C1CCOC1)N1C[C@H]2CN(Cc3cccnc3)C(=O)[C@H]2C1.O=C(O)C(F)(F)F (some centres not stated) | 101.2%
24 | Cn1ccnc1SCCNC1CCN(c2nc3ccccc3s2)CC1 | 0.5729%
25 | Cc1cc(C[C@@H]2COC[C@@H]2NC(=O)CN2CCCN(C)CC2)on1 | -4.417%
26 | Cc1nc(C)n(CC2CCCN(CC(=O)Nc3nncs3)C2)n1 (configuration not stated) | -5.341%

Row | SMILES | Percent Effect
27 | CN1CCCC1c1ccc(C(=O)N2CCc3ccccc3C2)s1 (configuration not stated) | 10.54%
28 | CCN1CCNC(=O)C12CCN(S(=O)(=O)c1ccc(F)cc1)CC2 | -6%
29 | CCc1cnc(C)nc1NCCN1CCC(O)CC1 | 8.36%
30 | CCS(=O)(=O)CCn1ccc(NC(=O)CCc2cccc(C)c2)n1 | -1.723%
31 | CSCCc1c(-c2ccccc2)ncn1CC(C)(C)N1CCOCC1 | 0.5421%
32 | CC(c1nc(C2CC2)no1)N1CCN(Cc2ccc(C#N)cc2)CC1 (configuration not stated) | 26.07%
33 | COc1ccc(C(O)CNc2c(C#N)c(=O)n(C)c(=O)n2C)cc1 (configuration not stated) | -9.845%
34 | O=C(O)C(F)(F)F.O=C(O)C(F)(F)F.c1ccc(CN2CCC3(CC2)CN(c2ccccn2)CCO3)nc1 | 2.249%
35 | CN1[C@H](Cn2cncn2)C[C@@H]2CN(Cc3cccc(C#N)c3)CC[C@@H]21.O=C(O)C(F)(F)F.O=C(O)C(F)(F)F | 3.665%
36 | Cc1cc(NCc2ccccc2CN2CCCCC2)n2ncnc2n1 | -7.326%
37 | COc1c(C2CCCN2C(=O)c2scnc2C)c(C)nn1C (configuration not stated) | 97.95%
38 | Cc1cc(C)nc(NC2CC(=O)N(C)C2)n1 (configuration not stated) | -15.96%
39 | O=C1OCCN1CCSc1nnnn1C1CCOCC1 | 4.471%
40 | Cc1ccc([C@@H]2CN(C(=O)c3ccc[nH]3)C[C@H]2NC(=O)C2CC2)cc1 | 0.8109%
41 | Cc1ncsc1CCC(=O)NCc1cc2n(n1)CCNC2 | -3.955%
42 | COCCN1CCCC2(CCN(c3cc(C)c(C#N)c(C)n3)C2)C1=O (configuration not stated) | 99.04%
43 | O=C(NCCc1ccncc1)[C@H]1C[C@@H]2CCN(c3nncs3)C[C@H]2O1 | 96.02%
44 | CC(C)c1cccc(NC(=O)Cn2c(=O)n(C)c(=O)c3sccc32)c1 | 155.2%
45 | CC1(C)CCC(C(=O)O)c2ccccc21 (configuration not stated) | 1.78%
46 | CN(CC1(O)CCCCC1)C1CCCN(Cc2noc(C3CC3)n2)C1 (configuration not stated) | 0.01553%
47 | Cc1nccn1-c1ccc(CN2CC3C[C@@H](O)CN3C[C@@H]2C)cc1 (some centres not stated) | 108%
48 | Cc1ccc(S(=O)(=O)N2CCC(O)(CN(C)C)C2)cc1 (configuration not stated) | 128.7%
49 | Cc1noc(C)c1-c1cc(CCC2CN(C(=O)C(C)C)CCO2)ncn1 (configuration not stated) | 137.5%
50 | CCN1CCN(Cc2c(-c3ccco3)[nH]c3ncccc23)CC1 | 126%
51 | O=C(NC[C@H]1OC[C@@H](NC(=O)C2CCCC2)[C@@H]1O)c1ccncc1 | 0%
52 | CCc1nc(C2CCCN(C(=O)c3cccc4c3ccn4C)C2)no1 (configuration not stated) | -5.539%

Row | SMILES | Percent Effect
53 | COc1ccc(F)cc1-c1nc2c([nH]1)c(C1CC1)nn2C | 5.431%
54 | O=C(c1cccnc1)N1Cc2ccccc2OCC1Cn1ccnc1 (configuration not stated) | 99.63%
55 | CC(NC(=O)N(C)Cc1ccncc1)c1nncn1C (configuration not stated) | 2.48%
56 | CCC1CN(C(=O)c2ccc(=O)[nH]n2)CCC(=O)N1Cc1ccccc1 (configuration not stated) | 3.625%
57 | CCS(=O)(=O)N1CC(=O)N(Cc2ccccc2OC)CC(O)C1 (configuration not stated) | 89.74%
58 | CCc1nc(C2CCCN(C(=O)c3ccc(OC)cc3)C2)no1 (configuration not stated) | 87.64%
59 | Cc1nc(C)n(CC2CCCN(CCc3ccccn3)C2)n1 (configuration not stated) | -0.6255%
60 | CC(C)CN1CCCC1c1ccc(C(=O)Nc2ccc3[nH]nnc3c2)s1 (configuration not stated) | 0.6901%
61 | CN1CCN(c2ccc(NC(=O)c3ccccn3)c(C(F)(F)F)c2)CC1 | -8.677%
62 | COc1ccc(CNC(=O)c2nn(C)c3c2CS(=O)(=O)CC3)cc1OC | -2.523%
63 | CCN1CCC(NC(=O)CN2CCc3c(nc(C4CC4)n3C)C2)CC1 | -1.72%
64 | CC(C)N(C(=O)Cn1nc2n(c1=O)CCCCC2)C1CCC1 | 81.53%
65 | COCC(C)(C#N)NC(=O)COc1ccccc1 (configuration not stated) | -21.26%
66 | Cc1cccc(C)c1Oc1ncccc1CNC(=O)C1(C)CCCNC1 (configuration not stated) | 9.373%
67 | O=C(Nc1ccccn1)C1CCN(Cc2cccc3c2OCCO3)CC1 | 88.18%
68 | Cl.c1ncc(-c2ccc(C3CNCCO3)nc2)cn1 (configuration not stated) | 106.1%
69 | O=C(CN1CCCC1=O)NCc1cccnc1Oc1ccc(F)c(F)c1 | -46.82%
70 | COc1ccc(-c2n[nH]cc2CN(C)CCCN2CCOCC2)c(F)c1 | 4.429%
71 | c1cnc(OCc2nnc3n2CCN(Cc2ccco2)C3)nc1 | -5.792%
72 | CCn1nnc2c1C(COCCN(C)C)CN(c1nncs1)C2 (configuration not stated) | -7.006%
73 | Cc1nn(-c2ccccc2)c2c1C(c1ccc(C(=O)O)cc1)CC(=O)N2 (configuration not stated) | -3.155%
74 | C[C@H](N)C(=O)N1CCC(c2[nH]ncc2-c2ccccc2)CC1 | 108.2%
75 | COc1ccc([C@@H]2CN(Cc3cccnc3N)C[C@H]2N(C)C)cc1 | 89.74%
76 | Cn1cccc1-c1cc(C(=O)N2CCCC2c2ccc(C(N)=O)s2)[nH]n1 (configuration not stated) | -10.74%
77 | O=C(c1cnc(-c2cnccn2)s1)N1CCCC(n2cccn2)C1 (configuration not stated) | 90.03%
78 | CC(C)(C)c1cnc(CN2CCC(NC(=O)Nc3ccccc3)CC2)o1 | 8.013%

Row | SMILES | Percent Effect
79 | CC(C)c1cc(-c2nn3c(C(C)C)nnc3s2)[nH]n1 | -17.87%
80 | O=C(C1CCSCC1)N1CCC2(CC1)COC(COCC1CC1)C2 (configuration not stated) | 0.4038%
81 | Cc1nc(C(=O)N2CCN(c3ncccn3)[C@@H]3CS(=O)(=O)C[C@@H]32)cs1 | -1.503%
82 | OC1COCCN(Cc2cccc(N3CCOCC3)c2)C1 (configuration not stated) | -7.923%
83 | c1cnn(CC2CCCN2c2ncnc3c2CCC3)c1 (configuration not stated) | -39.95%
84 | CC(C)c1nc(CNC(C(=O)N2CCOCC2)C(C)C)no1 (configuration not stated) | -8.871%
85 | COc1ccc(C(=O)NCCCNc2ncccn2)cc1F | -6.702%
86 | CN(C)CC1CN(C(=O)Cc2ccccc2)Cc2nccn2C1.O=C(O)C(F)(F)F (configuration not stated) | 102.6%
87 | Cc1nccn1-c1ccc(C(C)NCc2ncc[nH]2)cc1 (configuration not stated) | -20.7%
88 | O=C(CCN1CCCO1)N1CC[C@@H](c2ccc3ccccc3c2)[C@H](O)C1 | 7.888%
89 | COCCCN1CC2(CCCCN2C(=O)C2CCCCC2)CC1=O (configuration not stated) | -3.805%
90 | CC1COCCN1C(=O)c1ccc(=O)n(Cc2ccccc2)n1 (configuration not stated) | -2.389%
91 | COc1ccc(NC(=O)N2CCC3(CC2)NC(=O)CC3C(=O)O)c(C)c1 (configuration not stated) | 2.707%
92 | Cc1cc(C(=O)CN2C(=O)c3ccccc3CS2(=O)=O)c(C)[nH]1 | 11.78%
93 | c1cc(CNCC2CNc3ccnn3C2)cc(N2CCOCC2)n1 (configuration not stated) | 104.3%
94 | CCS(=O)(=O)c1ncc(CN2CCCC2)n1CCc1ccccc1 | 1.853%
95 | O=C1CN(CCCNC(=O)Nc2ccccn2)CCN1 | 3.817%
96 | CCn1cc(S(=O)(=O)Nc2ccc3[nH]c(C4CCC4)nc3c2)cn1 | -33.9%
97 | Cc1cc(C(=O)NCCC(C)C)ccc1NS(C)(=O)=O | 2.329%
98 | CN(CC(F)(F)F)C(=O)CNC(=O)Cc1cccc(O)c1 | -3.923%
99 | Cn1c(=O)c2sccc2n(Cc2ccccc2)c1=O | -1.761%
100 | COc1ncc(C)cc1NC(=O)COCC(F)(F)F | -3.698%
101 | CN1Cc2nnc(C3CCOCC3)n2C(Cc2c[nH]cn2)C1 (configuration not stated) | -4.297%
102 | Cc1nc(CN2CCN(C(C)C(=O)NC3CCCC3)CC2)cs1 (configuration not stated) | -11.13%
